Assay results published in the supplement of paper PMC12636033.
± gives the standard deviation of the averaged measurements. Over roughly 33,000 sequences, “E-score (rank enrichment, -0.5 to 0.5)” has its median near -0.0043; the highest 2% begin near 0.24. This is one part of a sample in which the highest values are shown more often than they occur.

These sequences were tested on 2Sp-muMax20 (muMax20 with two 2,6-bis(methyl)pyridine Cys staples) (assay: PBM 8-mer E-score (E-score (rank enrichment, -0.5 to 0.5)); higher = stronger preferential binding).
Procedure: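 Protein binding microarray (universal PBM chip covering all 10-mers in fixed probe flanks) with chemically synthesized human Max(13-93) bHLH-LZ analogs (not full-length Max) bearing noncanonical residues (hArg, Tha, Aib, Nle at 65) and aromatic Cys staples. Read-out per 8-mer (and its reverse complement): E-score (rank-based enrichment, -0.5 to 0.5) and Z-score of median probe intensity.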

Row | Sequence | PBM 8-mer E-score
1 | CGCCCATA | 0.0508 ± 0.075
2 | AAAATCAC | 0.28 ± 0.0095
3 | ATGCATAC | 0.258 ± 0.12
4 | AAACGGCT | -0.108 ± 0.055
5 | ATACAGTA | 0.259 ± 0.013
6 | TAATGACA | 0.25862 ± 7.8e-05
7 | CGTATAAG | 0.0589 ± 0.0073
8 | TGGCGTAA | 0.0766 ± 0.16
9 | ATTTGTTA | 0.228 ± 0.064
10 | ATTACTAC | 0.256 ± 0.011
11 | TACAATAA | 0.321 ± 0.051
12 | CGGCATGC | 0.154 ± 0.053
13 | CGCAAATC | -0.0745 ± 0.17
14 | GAGCATGA | 0.154 ± 0.055
15 | CCACACAA | 0.0212 ± 0.012
16 | CCCAAACC | 0.0283 ± 0.012
17 | ATTGTATA | 0.2422 ± 0.0019
18 | TCATGTAA | 0.0907 ± 0.036
19 | TGCCCCCA | -0.0389 ± 0.018
20 | CTGTTTAC | 0.0257 ± 0.014
21 | AATAGTAA | 0.238 ± 0.06
22 | AATCTATA | 0.147 ± 0.091

Row | Sequence | PBM 8-mer E-score
23 | CACCATTA | -0.0267 ± 0.11
24 | CTAATTAA | 0.0684 ± 0.14
25 | AGCACATG | 0.263 ± 0.026
26 | ACCTGCCA | -0.188 ± 0.047
27 | TAATTATA | 0.245 ± 0.027
28 | ACGCCCCG | -0.107 ± 0.028
29 | CCGAGCCG | -0.298 ± 0.03
30 | ACTCTAGC | -0.0888 ± 0.0064
31 | CTCGTTAC | 0.0748 ± 0.13
32 | CAAATGTA | 0.188 ± 0.012
33 | ATCATGTA | 0.113 ± 0.059
34 | AAAATCAA | -0.044 ± 0.037
35 | CAGATATA | 0.0905 ± 0.056
36 | CAATAAAC | 0.137 ± 0.053
37 | AGTAATAC | -0.0935 ± 0.039
38 | GCTTTGCA | -0.0268 ± 0.02
39 | CATAGTGA | 0.0514 ± 0.05
40 | CATGTTTA | 0.24 ± 0.056
41 | CTATGGGC | -0.0549 ± 0.074
42 | ACCAAATG | -0.043 ± 0.09
43 | ATAACAAG | 0.221 ± 0.044
44 | CTACACTA | 0.111 ± 0.081

Row | Sequence | PBM 8-mer E-score
45 | GGTGAAAA | -0.00809 ± 0.034
46 | GAGTAAGC | -0.0367 ± 0.065
47 | TGCATGCA | 0.282 ± 0.038
48 | AAAGGCCC | -0.012 ± 0.043
49 | AAGTTATA | 0.0392 ± 0.07
50 | AATGCATA | 0.16 ± 0.074
51 | GCGCGCGA | 0.149 ± 0.071
52 | ATCTAAGA | -0.0722 ± 0.047
53 | GTATATCA | 0.0652 ± 0.016
54 | ATGGTATC | 0.165 ± 0.011
55 | AGCTAGAC | -0.14 ± 0.029
56 | TATTAATA | 0.274 ± 0.1
57 | GCAATCCC | 0.107 ± 0.035
58 | TATCCCGA | -0.0363 ± 0.017
59 | CACTATAA | -0.0291 ± 0.0069
60 | AGGAGGCG | 0.0177 ± 0.059
61 | ACGTGGAC | 0.208 ± 0.053
62 | CTTAACAA | 0.05 ± 0.067
63 | AATACAAG | 0.245 ± 0.086
64 | TGATTGCA | 0.286 ± 0.081
65 | GCGTCCAA | 0.016 ± 0.062
66 | ACCTTAAT | 0.0925 ± 0.027

Row | Sequence | PBM 8-mer E-score
67 | AAATAACA | 0.182 ± 0.057
68 | CGGAAGAC | -0.286 ± 0.011
69 | CATAATCA | 0.122 ± 0.058
70 | GCCCCAAA | 0.188 ± 0.0029
71 | ATGAGCAG | 0.0835 ± 0.083
72 | GCAAAGCA | 0.155 ± 0.058
73 | AGATATAT | 0.252 ± 0.043
74 | CTAACTAA | 0.0344 ± 0.032
75 | CCCAACAA | 0.177 ± 0.0058
76 | GCGAAGGA | -0.1 ± 0.011
77 | ACAGAGAA | 0.129 ± 0.14
78 | AACGCGCA | 0.0173 ± 0.051
79 | AACGGCCA | -0.0961 ± 0.022
80 | ACCCCTTC | 0.273 ± 0.015
81 | GGATTACC | 0.0419 ± 0.024
82 | ATATATAA | 0.328 ± 0.032
83 | CTAATGTA | 0.0902 ± 0.11
84 | CCCAGCTC | -0.0772 ± 0.05
85 | ACCATTCT | 0.0547 ± 0.046
86 | ATGTAATA | 0.278 ± 0.0077
87 | GATTATAA | 0.154 ± 0.034
